Compound activity: PubChem BioAssay, Broad Institute
U2OS ROS induce: ROS inducers in U2OS cancer cells, primary screen, cell-based, H2DCF-DA fluorescence; U2OS ROS induction; ROS induction (% of piperlongumine), % at 10 µM; 46,000 tested, 2% active; in the data active = ROS induction above about 79%, passing the limit was not always enough
YB-1 expr inh: inhibitors of YB-1 gene expression, primary screen, cell-based, fluorescence | 30,000 tested, 0.37% active | U2OS, qRT-PCR YB-1 vs CDIP delta delta Cp, 16 h; active compounds read high; zero = DMSO, each unit about twofold | delta delta Cp (YB-1 minus CDIP) (test concentration not listed);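 active = delta delta Cp rounded down to an integer at or above 3, about 3 SD of DMSO wells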;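 also: higher means less YB-1 transcript or more CDIP transcript relative to DMSO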
Large screens that a line does not name were inactive. Compounds with a hit are over-represented: about 2.3% of the library has one in this group of screens.

C[C@H]1CN([C@@H](C)CO)C(=O)Cc2cc(NS(=O)(=O)c3cccs3)ccc2O[C@H]1CN(C)C(=O)Nc1cccc2ccccc12	none
C=CCOC(=O)[C@H]1[C@@H]2C(=O)O[C@@H](c3ccccc3)[C@@H](c3ccccc3)N2[C@@H](c2ccc(OCCOC(=O)[C@@H]3C[C@@H]4C(=O)NCC(=O)N4[C@@H]3c3ccc(O)cc3)cc2)[C@]12C(=O)Nc1ccccc12	U2OS ROS induce 115.7
COc1ccc([Si](C)(C)[C@@H]2[C@@H](CCn3cc(CCO)nn3)O[C@]3(C(=O)N(Cc4ccc(N5CCOC5=O)cc4)c4ccccc43)[C@H]2C)cc1	none
C[C@@H]1CCCCO[C@@H](CN(C)S(=O)(=O)c2ccc(Cl)cc2)[C@@H](C)CN([C@H](C)CO)C(=O)c2cc(NS(=O)(=O)c3ccc(Cl)cc3)ccc2O1	U2OS ROS induce inconclusive
O=C(/C=C/c1ccccc1)Nc1ncnc2sc3c(c12)CCC3	none (no result: YB-1 expr inh)
O=C(/C=C/c1ccc(O)cc1)OC[C@H]1O[C@@H](Oc2cc(O)c3c(c2)OC(c2ccc(O)cc2)CC3=O)[C@H](O)[C@@H](OC(=O)/C=C/c2ccc(O)cc2)[C@@H]1O (some centres not stated)	U2OS ROS induce 165
C/C(=N\c1nnc(Sc2nc3cc(Cl)ccc3s2)s1)N(C)C	none (no result: YB-1 expr inh)
C[C@H]1CN([C@@H](C)CO)C(=O)c2cccc(NC(=O)c3ccc(-c4nccs4)cc3)c2O[C@H]1CN(C)Cc1ccc(C(=O)Nc2ccccc2N)cc1	none
C[C@H](CO)N1C[C@H](C)[C@H](CN(C)CC2CC2)Oc2c(NC(=O)c3cnccn3)cccc2C1=O	none
Cc1ccc(S(=O)(=O)Nc2ccc3c(c2)C(=O)N([C@H](C)CO)C[C@H](C)[C@@H](CN(C)Cc2ccc4c(c2)OCO4)OCCCC[C@@H](C)O3)cc1	U2OS ROS induce 95
O=[N+]([O-])c1cccc2c(Br)[nH]nc12	none
COC(=O)C1=C(C)Nc2ncnn2C1c1ccc(OCC(=O)N2CCOCC2)c(OC)c1 (configuration not stated)	none (no result: YB-1 expr inh)
C[C@H](CO)N1C[C@H](C)[C@H](CN(C)S(=O)(=O)c2cn(C)cn2)Oc2ccc(NC(=O)Nc3ccc(F)cc3)cc2CC1=O	none
COc1ccc([Si](C)(C)[C@H]2[C@H](CCO)O[C@@]3(C(=O)N(Cc4cccc(NC(=O)[C@H](C)O)c4)c4ccccc43)[C@@H]2C)cc1	none
CCN(CC(=O)Nc1ccc(C)c(C)c1)S(=O)(=O)c1ccc(C)cc1	none (no result: YB-1 expr inh)
C[C@H]1CN([C@@H](C)CO)C(=O)c2cc(NC(=O)CCN3CCOCC3)ccc2O[C@H]1CN(C)C(=O)Nc1ccc(F)cc1	none
O=C1c2ccccc2C2N1CCCN2S(=O)(=O)c1cccc(C(F)(F)F)c1 (configuration not stated)	none
Cc1ccc(-c2nnn(CC(=O)Nc3ccc4c(c3)OCCO4)n2)cc1	none (no result: YB-1 expr inh)
C=CCNC(=O)[C@@H]1[C@H]2C(=O)O[C@H](c3ccccc3)[C@H](c3ccccc3)N2[C@H](c2ccccc2OCCO)[C@@]12C(=O)Nc1ccc(C#CC3(O)CCCCCC3)cc12	U2OS ROS induce 145.7
CCCCn1c(CCNC(=O)c2ccco2)nc2ccccc21	U2OS ROS induce 81 (no result: YB-1 expr inh)
COc1ccc(C2CC(=O)c3c(O)cc(O[C@@H]4O[C@H](CO[C@@H]5O[C@@H](C)[C@H](O)[C@@H](O)[C@H]5O)[C@@H](O)[C@H](O)[C@H]4O)cc3O2)cc1 (some centres not stated)	none
CCOC(=O)C1=CS/C(=C2/C(=S)C(C)(C)N(C(=O)CC(C)C)c3ccc(OCC)cc32)S1	none (no result: YB-1 expr inh)
CC(C)NC(=O)Nc1ccc2c(c1)CC(=O)N([C@@H](C)CO)C[C@H](C)[C@H](CN(C)C(=O)Nc1ccc(F)cc1)O2	U2OS ROS induce 111
C[C@@H]1CN([C@H](C)CO)C(=O)Cc2cc(NC(=O)CCCCCC(=O)Nc3ccccc3N)ccc2O[C@H]1CN(C)C(=O)Nc1ccc(F)cc1	none
Cc1c(Cc2ccccc2)c(Cl)n2c(nc3ccccc32)c1C#N	U2OS ROS induce 164 (no result: YB-1 expr inh)
COc1ccc(S(=O)(=O)Nc2ccc3c(c2)CC(=O)N([C@H](C)CO)C[C@@H](C)[C@@H](CN(C)C(=O)Nc2ccc4c(c2)OCO4)O3)cc1	none
C[C@@H]1CN([C@H](C)CO)C(=O)Cc2cc(NC(=O)Cc3cn(C)c4ccccc34)ccc2O[C@@H]1CN(C)CC1CC1	U2OS ROS induce 124
C[C@@H]1CN([C@@H](C)CO)C(=O)c2cccc(NC(=O)CCCCCC(=O)Nc3ccccc3N)c2O[C@H]1CN(C)Cc1ccc2c(c1)OCO2	U2OS ROS induce 104.8
C[C@H](CO)N1C[C@H](C)[C@@H](CN(C)Cc2ccc(Oc3ccccc3)cc2)Oc2ccc(NC(=O)Cc3ccccc3)cc2C1=O	U2OS ROS induce 137.9
COc1c2c(c(CSc3nnnn3-c3ccccc3)c(OC)c1OC)C(=O)OC2	none (no result: YB-1 expr inh)
[N-]=[N+]=NCc1ccccc1C[C@@]1(C(=O)NCC(O)CO)N=C(c2ccc(OCCCO)cc2)O[C@@H]1c1ccccc1 (some centres not stated)	YB-1 expr inh 9.1
COc1ccc(S(=O)(=O)Nc2ccc3c(c2)CC(=O)N([C@H](C)CO)C[C@H](C)[C@H](CN(C)S(=O)(=O)c2cccs2)O3)cc1	none
C[C@H](CO)N1C[C@H](C)[C@@H](CN(C)C)Oc2ccc(NC(=O)CCC(F)(F)F)cc2C1=O	none
CCn1c2ccccc2c2cc(NC(=O)c3ccccc3C)ccc21	none (no result: YB-1 expr inh)
c1ccc2sc(NC3=NCN(C4CCCCCC4)CN3)nc2c1	U2OS ROS induce 100
CCOC(=O)C1=CN(c2ccc(C)cc2)C=C(C(=O)OCC)C1c1cccs1	U2OS ROS induce 112 (no result: YB-1 expr inh)
CN(C)CCCNC(=O)[C@@]1(c2ccc([N+](=O)[O-])cc2)CC(=O)N(C2CCCCC2)[C@@H]1c1ccc(CO)cc1I	none
CCOC(=O)c1csc(-c2cccs2)n1	none (no result: YB-1 expr inh)
CC(C)(C)C(=O)Cn1nnc(N2CCOCC2)n1	none
Cc1cc(C(=O)Nc2ccc(CN3CCS(=O)(=O)CC3)cc2)no1	none (no result: YB-1 expr inh)
COc1ccc(S(=O)(=O)Nc2ccc3c(c2)CC(=O)N([C@H](C)CO)C[C@@H](C)[C@@H](CN(C)CC2CC2)O3)cc1	none
COc1ccc(C#Cc2cnc3c(c2)C(=O)N([C@H](C)CO)C[C@H](C)[C@H](CN(C)S(C)(=O)=O)O3)cc1OC	none
C[C@@H]1CN([C@H](C)CO)C(=O)c2cccc(NC(=O)Nc3ccc(C(F)(F)F)cc3)c2O[C@H]1CN(C)S(=O)(=O)c1cccs1	none
COc1ccc([Si](C)(C)[C@H]2[C@H](CCO)O[C@@]3(C(=O)N(Cc4cccc(N5CCC5=O)c4)c4ccccc43)[C@@H]2C)cc1	U2OS ROS induce 106.8
Cn1c(CNC(=O)c2cccs2)nnc1SCc1ccccc1	none (no result: YB-1 expr inh)
C[C@H]1CN([C@@H](C)CO)C(=O)Cc2cc(NS(=O)(=O)c3cn(C)cn3)ccc2O[C@@H]1CN(C)Cc1ccccc1	none
